According to PubChem BioAssay (NCI):
Compounds without any hit were thinned out: in the full panel of roughly 83,000, 20% have a hit.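 Activity criterion: percent growth below 10, measured after cells in 96-well plates were exposed to a single compound concentration for 48 hours.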 A number with no mark means an inactive call. Activity calls are given as the source filed them.

Legend:
Test in all cases: NCI-60 one-dose screen, 48 h (100 = growth as untreated, 0 = no growth, -100 = all killed)
Conditions in all cases: 10 µM unless noted
[1] = test system: SR leukemia
[2] = test system: RPMI-8226 leukemia
[3] = test system: OVCAR-8 ovarian
[4] = test system: OVCAR-5 ovarian
[5] = test system: OVCAR-4 ovarian
[6] = test system: SK-OV-3 ovarian
[7] = test system: IGROV1 ovarian
[8] = test system: OVCAR-3 ovarian
[9] = test system: HS 578T breast
[10] = test system: NCI/ADR-RES ovarian

| Structure (SMILES) | growth [1] | growth [2] | growth [3] [%] | growth [4] | growth [5] [%] | growth [6] [%] | growth [7] | growth [8] | growth [9] | growth [10] |
| --- | --- | --- | --- | --- | --- | --- | --- | --- | --- | --- |
| CN1CCN(c2ccc(/C=N/n3cnc4oc(-c5ccccc5)cc4c3=N)cc2)CC1 | 36.6% | 87.9% | 96.1 | 76.2% | 83.1 | 71.3 | 36.7% | 90.2% | 63.8% | 81.3% |
| O=C(Nc1ccc(N=Cc2c(O)[nH]c3ccccc23)cc1)Nc1nccs1 | 10.7% | 83.6% | 55.7 | 60.4% | 40.6 | 55 | 29.5% | 15.4% | 31.5% | 40.8% |
| COc1ccc(/C(N)=N/C(N)=N/c2nc3ccccc3s2)cc1 | 13.4% | 43.6% | 97.3 | 103% | 76.5 | 99.6 | 49.8% | 96% | 81.3% | 35% |
| N/C(=N\C(N)=N\c1nc2ccccc2s1)c1ccc(C(F)(F)F)cc1 | 9.02% (active) | 46.5% | 55.8 | 105% | 94.6 | 124 | 80.5% | 91.2% | 86.9% | 30.4% |
| CC(=O)Nc1cccc(Nc2nc(N[C@@H](C)c3ccccc3)c3ccccc3n2)c1 | -43.4% (active) | -30.9% (active) | 39 | 18.6% | 17.5 | 53.6 | 18.4% | 13% | 1.68% (active) | -0.0139% (active) |
| NS(=O)(=O)c1ccc(Nc2nc(N/N=C/CCc3ccccc3)nc(Nc3ccccc3)n2)cc1 | 91.5% | 101% | 104 | 103% | 104 | 104 | 106% | 117% | 96.8% | 113% |
| O=C(CN1CCN(c2cc(=O)n(-c3ccccc3)c3ccccc23)CC1)Nc1cccc(C(F)(F)F)c1 | 67.3% | 47% | 70.6 | 91.8% | 19.9 | 77.3 | 60.7% | 69.8% | 76.3% | 64.7% |
| CCCCCCCn1cc2c(N[C@H](C)c3ccccc3)ncnc2n1 | 99.5% | 100% | 103 | 104% | 100 | 117 | 89.9% | 103% | 91.2% | 102% |
| Cn1cc(-c2nc(N)nnc2-c2c[nH]c3ccc(Br)cc23)c2cc(Br)ccc21 | 20.4% | 31.1% | 57.8 | 79.9% | 110 | 72.4 | 43.7% | 26.8% | 76.7% | 46.5% |
| Cc1ccc(NC(=S)NNC(=S)Nc2ccc(C)cc2)cc1 | 90% | 104% | 105 | 104% | 100 | 111 | 103% | 127% | 110% | 104% |
| CC(=O)c1ccc(Nc2nc(SCC(C)C)nc(-c3ccc(F)cc3)c2C#N)cc1 | 102% | 118% | 101 | 113% | 115 | 114 | 111% | 115% | 122% | 110% |
| CC1(C)[C@@H](O)CC[C@]2(C)[C@H]3CC[C@@H]4[C@H]5[C@H](C(=O)/C=C\c6ccccn6)CC[C@]5(O)CC[C@@]4(C)[C@]3(C)CC[C@@H]12 | -17.6% (active) | -19.2% (active) | 39.5 | 48.4% | 32.9 | 89.8 | 34.5% | 25.4% | 39.2% | 26.4% |
| COc1ccccc1NCc1cccn1Cc1ccc(F)cc1 | 100% | 95.2% | 103 | 95.7% | 96.9 | 116 | 88.8% | 112% | 105% | 93.7% |
| Cn1ccnc1C(=O)/C=C/c1ccc(CNC(=O)c2ccc(S(F)(F)(F)(F)F)cc2)cc1 | 4.16% (active) | -10.9% (active) | 26.4 | 22.4% | 35.6 | 66.8 | 16.7% | 16.8% | 23% | 12.2% |
| CCc1nn2c(C)cc(C)nc2c1Cc1ccc(/C=C/CN2CCN(CCOCCOCCN3CCN(C/C=C/c4ccc(Cc5c(CC)nn6c(C)cc(C)nc56)cc4)CC3)CC2)cc1 | -30.9% (active) | -41.9% (active) | 19.1 | 28.2% | 25.9 | 85.2 | 4.6% (active) | -60.4% (active) | -39.4% (active) | 23.2% |
| COc1ccc2c(c1)c(CC(=O)[Se]CC(=O)O)c(C)n2C(=O)c1ccc(Cl)cc1 | 101% | 98.4% | 101 | 104% | 103 | 116 | 74.5% | 113% | 85.8% | 103% |
| O=C1CCCc2nc(Nc3ccc(S(=O)(=O)Nc4ccc([N+](=O)[O-])cc4)cc3)ncc21 | 105% | 100% | 106 | 111% | 107 | 109 | 98% | 98.9% | 98.4% | 105% |
| COc1cc(-c2nn(C(C)(C)C)cc2-c2ccnc(NCCCNS(=O)(=O)c3cccc(F)c3)n2)ccc1Cl | 50.6% | 51.8% | 89.3 | 80.5% | 45.8 | 102 | 48.9% | 85% | 80.3% | 74.5% |
| C=C(C=O)[C@@H]1CC[C@]2(C)[C@H](CC=C3[C@H]4[C@@H](C)[C@H](C)CC[C@]4(C(=O)OC)CC[C@]32C)[C@@]1(C)CCC#N | 0.262% (active) | -11.9% (active) | 20.1 | 2.05% (active) | 20.1 | 69.7 | -2.63% (active) | -58.2% (active) | -14.4% (active) | 8.1% (active) |
| NC(=O)c1c(NC(=O)c2ccc(F)cc2F)sc2c1CCC(=O)C2 | 35.8% | 9.53% (active) | 44 | 24.5% | 27 | 103 | 50.5% | 14.8% | 43.9% | 32.7% |
| N/C(=N\C(N)=N\c1nc2ccccc2s1)c1ccncc1Cl | 39.4% | 11.6% | 49 | 61.1% | 104 | 41.8 | 34.2% | 19.8% | 35.7% | 25.2% |
| COc1cccc(N2CCN(c3ncnc4c3[nH]c3ccc(F)cc34)C[C@H]2C)c1 | 46.4% | 19.2% | 22 | 91.4% | 28 | 68 | 59.5% | 69.4% | 72.9% | 17% |
| C=C(C)[C@@H]1CC[C@]2(COP(=O)(OCC)OCC)CC[C@]3(C)[C@H](CC[C@@H]4[C@@]5(C)CCCNC(C)(C)[C@@H]5CC[C@]43C)[C@@H]12 | -51.4% (active) | -46.6% (active) | 55.4 | 58.6% | 23.5 | 103 | 6.74% (active) | 54% | 52.9% | 27.6% |
| COc1ccc(S(=O)(=O)NCCCNc2nccc(-c3cn(C(C)(C)C)nc3-c3ccc(Cl)c(OC)c3)n2)cc1 | 48.8% | 84.7% | 87.9 | 90.3% | 58.9 | 103 | 57.9% | 97.5% | 82.9% | 87.8% |
| NC(N)=Nc1ccc(Oc2cccc(NC(N)=Nc3ccc(Br)cc3)c2)cn1 | 34.5% | 51.4% | 68.1 | 66.7% | 71 | 73.6 | 37.9% | 64.9% | 44.2% | 100% |
| Cc1nn(-c2ccccc2)c2ncnc(N/N=C/c3ccccc3O)c12 | 11.5% | 20.4% | 12.2 | 35.9% | 28.6 | 10.4 | 3.8% (active) | 29.4% | 35.6% | 3.15% (active) |
